Screens from PubChem BioAssay.
Sampled rows, rich in hits. Any-hit rate of the full collection: about 19%.
IL1B secr inh: blocks inflammasome-driven IL-1 beta release; THP-1 LPS/ATP IL-1B secretion, AlphaLISA, 16 h; stronger effect = lower value; AID 743279; hit rate 4.7% among 360,000; activity change, % at 57.5 µM; in the data active = activity change below about -50%; inconclusive = mostly about -30% to -49%; also: % is scaled to controls: 0 for no effect and ±100 for the full control effect
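THP-1 cells pretreated 1 hr with compounds (up to 57.5 uM final), then stimulated with LPS (250 ng/mL final) plus ATP (1.25 mM final); secreted IL-1B measured by AlphaLISA after 16 hr, decreased signal indicating inhibition.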
DT40 TDP1 no CPT: qHTS for Inhibitors of human tyrosyl-DNA phosphodiesterase 1 (TDP1): qHTS in cells in absence of CPT; Potency, µM (series often up to 46.2 µM), inactives show top-dose activity change, negative = growth inhibition, actives largely listed as inhibitors; hit rate 15% among 420,000; DT40 Tdp1-/- hTDP1 cells, no CPT, ATP luminescence, 48 h; also: potency is read from the fitted curve at half-maximal effect; % is scaled to controls: 0 for no effect and ±100 for the full control effect; nearly all actives have a fitted effect of over 55% in size
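Compound effects on proliferation are scored in DT40 Tdp1-/-;hTDP1 cells in the absence of CPT. ATP levels (CellTiter-Glo luminescence) are recorded after a ≥48 hr, 37 °C incubation.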
TGFb inhibitor: inhibitors of TGF-b signaling | HepG2 CAGA-GFP TGF-b/SMAD3 reporter, GFP fluorescence, 18 h; TGF-beta stimulated, 500 pg/mL final | Potency, µM (top dose mostly 46.1 µM), without a hit: at the highest dose activity, negative = inhibition, most hits filed as inhibitors | hit rate 1.2% among 410,000; also: potency is read from the fitted curve at half-maximal effect; % is scaled to controls: 0 for no effect and ±100 for the full control effect; nearly all actives have a fitted effect of over 65% in size
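HEPG2 CAGA-GFP reporter cells (1000/well, DMEM with 1% FBS) received compounds, then recombinant TGF-beta at 500 pg/mL final for 18 hours at 37 degrees C. Per-cell GFP summed per well was normalised to unstimulated and stimulated DMSO controls before curve fitting.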
HepG2 tox: kills HepG2 cells in TGF-b inhibitor counter-screen | HepG2 CAGA-GFP viability, ATP luminescence, 18 h | Potency, µM (doses to about 46.1 µM), inactives show at the highest dose activity change, negative = cytotoxicity, usual class: cytotoxic | hit rate 0.76% among 410,000 | AID 588856; also: potency is read from the fitted curve at half-maximal effect
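HepG2 CAGA-GFP cells (1000/well, DMEM with 1% FBS) received compound, then TGF-beta at 500 pg/mL final, and were incubated 18 hours at 37 degrees C. Viability was read by CellTiter-Glo luminescence. Media-only wells were set as complete cell-killing and DMSO as no toxicity.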
DT40 TDP1 CPT: DT40-hTDP1 cell growth loss with CPT; Potency, µM (series often up to 46.2 µM), for inactives: at the top dose activity change, negative = growth inhibition, most hits filed as inhibitors; chicken DT40 Tdp1-/-;hTDP1 cells + 20 nM CPT, ATP luminescence, 48 h; hit rate 12% among 420,000; also: potency is read from the fitted curve at half-maximal effect; % is scaled to controls: 0 for no effect and ±100 for the full control effect; nearly all actives have a fitted effect of over 55% in size
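Cell growth measured by CellTiter-Glo luminescence after a minimum 48 h, 37 C compound exposure with 20 nM CPT in Tdp1-knockout DT40 cells stably expressing hTDP1, seeded 400/well; qHTS titration format.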
ASM inhibitor: inhibitors of human secretory acid sphingomyelinase | AID 504937 | Potency, µM (series often up to 57.5 µM), without a hit: at the highest dose activity change, negative = inhibition, most hits filed as inhibitors | hit rate 0.006% among 340,000 | placental ASM, HMU-PC fluorogenic substrate, 60 min | P17405; also: potency is read from the fitted curve at half-maximal effect
Target sequence (P17405 47-631 limits assumed): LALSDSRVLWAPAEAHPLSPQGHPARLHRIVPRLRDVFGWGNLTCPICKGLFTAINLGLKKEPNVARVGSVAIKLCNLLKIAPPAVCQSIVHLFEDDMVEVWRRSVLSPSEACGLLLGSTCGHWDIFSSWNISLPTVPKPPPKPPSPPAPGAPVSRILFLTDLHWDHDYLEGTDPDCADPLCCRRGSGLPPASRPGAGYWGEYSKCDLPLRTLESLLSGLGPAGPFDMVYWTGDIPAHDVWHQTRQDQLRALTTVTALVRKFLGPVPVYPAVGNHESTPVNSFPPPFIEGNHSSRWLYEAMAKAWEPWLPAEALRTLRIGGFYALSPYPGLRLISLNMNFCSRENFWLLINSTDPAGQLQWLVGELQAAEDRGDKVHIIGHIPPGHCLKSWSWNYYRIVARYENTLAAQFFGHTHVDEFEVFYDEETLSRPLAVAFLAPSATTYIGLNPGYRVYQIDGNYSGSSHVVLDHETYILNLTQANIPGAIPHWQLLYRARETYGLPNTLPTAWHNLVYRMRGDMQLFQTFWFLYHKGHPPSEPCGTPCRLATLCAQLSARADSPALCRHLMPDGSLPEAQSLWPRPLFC
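Human placenta-derived ASM enzyme was preincubated with compound for 10 minutes at room temperature, then given fluorogenic substrate HMU-PC0 (9 uM final) for 60 minutes at 37 °C; a pH 10 stop preceded fluorescence reading at Ex 386/Em 447 nm.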
* marks the source's active call; other numbers are inactive results. Unless noted, calls follow the shape of the dose curve; as a rule, active = well fitted curve in the direction sought with a large enough effect; inconclusive = small, poorly fitted or top-dose-only effect, or another doubt; inactive = no such curve, though single readings can be large; an effect the other way counts as inactive or inconclusive.

Results for CCc1ccccc1NS(=O)(=O)c1cc(Br)cc2c1N(C(=O)C1CC1)CC2 ?
DT40 TDP1 no CPT: 18µM*; TGFb inhibitor: inconclusive; HepG2 tox: -24%; DT40 TDP1 CPT: 16µM*

How did CC(=O)Nc1ccc(CNc2nc3cc(-c4cccc(C(F)(F)F)c4)sc3c(=O)n2C)cc1 do in these assays?
IL1B secr inh: 20; DT40 TDP1 no CPT: 21µM*; TGFb inhibitor: inconclusive; HepG2 tox: -24%; DT40 TDP1 CPT: 23µM*

Results for CCOc1ccc(Br)cc1S(=O)(=O)Nc1cccc(S(=O)(=O)N(C)c2ccccc2)c1 ?
IL1B secr inh: 10; DT40 TDP1 no CPT: -27%; TGFb inhibitor: 11µM*; HepG2 tox: -31%; DT40 TDP1 CPT: -21%; ASM inhibitor: -3%

How did O=C(COC(=O)/C=C/c1cccc([N+](=O)[O-])c1)Nc1ccc(Cl)cn1 do in these assays?
IL1B secr inh: 3; DT40 TDP1 no CPT: 10%; TGFb inhibitor: -3%; HepG2 tox: 0%; DT40 TDP1 CPT: 2%; ASM inhibitor: -2%

Results for CCN1C(=NCCOC)N[C@@H](c2cccs2)C(C(=O)OC)=C1C ?
IL1B secr inh: 5; DT40 TDP1 no CPT: -20%; TGFb inhibitor: 4%; HepG2 tox: 0%; DT40 TDP1 CPT: -3%; ASM inhibitor: 8%

How did CCN(CC)CCNC(=O)c1ccc(N2CCCCC2)c(NS(=O)(=O)c2ccc(C)cc2)c1 do in these assays?
IL1B secr inh: -28; DT40 TDP1 no CPT: 21µM*; TGFb inhibitor: -6%; HepG2 tox: -59%; DT40 TDP1 CPT: 26µM*; ASM inhibitor: -3%

What do the screens show for `COc1cccc(NC(=O)C2CCCN(S(=O)(=O)c3ccc4[nH]c(=O)ccc4c3)C2)c1` (stereo not given)?
DT40 TDP1 no CPT: inconclusive; TGFb inhibitor: -4%; HepG2 tox: 6%; DT40 TDP1 CPT: inconclusive

How did COCc1c(C(=O)N2CCN(Cc3c(F)cccc3Cl)CC2)oc2ccccc12 do in these assays?
IL1B secr inh: -29; DT40 TDP1 no CPT: 21µM*; TGFb inhibitor: -3%; HepG2 tox: -2%; DT40 TDP1 CPT: inconclusive; ASM inhibitor: 0%

How did O=C(NCc1ccc2c(c1)OCO2)OCc1ccccc1 do in these assays?
IL1B secr inh: inconclusive; DT40 TDP1 no CPT: -19%; DT40 TDP1 CPT: -5%

Results for C=Cn1ccnc1P(=S)(c1ccc2c(c1)c1ccccc1n2CC)c1nccn1C=C ?
IL1B secr inh: inconclusive; DT40 TDP1 no CPT: inconclusive; TGFb inhibitor: 7%; HepG2 tox: -20%; DT40 TDP1 CPT: 29µM*; ASM inhibitor: -10%

How did Cc1ccc(S(=O)(=O)Nc2ccc(Cl)cc2)cc1NC(=O)c1cc2c(s1)CCCC2 do in these assays?
IL1B secr inh: -64*; DT40 TDP1 no CPT: inconclusive; TGFb inhibitor: 13µM*; HepG2 tox: -36%; DT40 TDP1 CPT: inconclusive; ASM inhibitor: -16%

Results for CCOC(=O)Cn1c(=O)n(-c2ccccc2OC)c2nc(-c3ccc(C(C)C)cc3)nc(C(N)=O)c21 ?
TGFb inhibitor: 16%; HepG2 tox: 0%

How did C[C@H](CO)N1C[C@H](C)[C@@H](CN(C)Cc2ccc(Cl)c(Cl)c2)OCCCC[C@H](C)Oc2ccc(NC(=O)CCC(F)(F)F)cc2C1=O do in these assays?
IL1B secr inh: -18; DT40 TDP1 no CPT: 15µM*; TGFb inhibitor: inconclusive; HepG2 tox: -18%; DT40 TDP1 CPT: 23µM*
